SMILES strings stand for the structures. A number with no mark means an inactive call. The rule behind the calls is not given here.

Sequence of Pantothenate synthetase (Mycobacterium tuberculosis (strain ATCC 25618 / H37Rv)) (P9WIL5 whole entry, looked up): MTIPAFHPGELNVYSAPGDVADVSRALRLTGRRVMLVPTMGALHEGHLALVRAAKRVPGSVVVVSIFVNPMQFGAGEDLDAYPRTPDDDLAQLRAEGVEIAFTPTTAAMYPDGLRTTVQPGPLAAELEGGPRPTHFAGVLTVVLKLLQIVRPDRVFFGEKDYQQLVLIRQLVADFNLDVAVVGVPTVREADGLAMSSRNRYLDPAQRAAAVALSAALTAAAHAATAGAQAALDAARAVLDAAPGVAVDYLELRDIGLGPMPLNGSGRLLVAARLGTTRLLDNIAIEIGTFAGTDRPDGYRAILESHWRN

This assay concerns the target Pantothenate synthetase (Mycobacterium tuberculosis (strain ATCC 25618 / H37Rv)) (UniProt P9WIL5). Briefly: Recombinant Mtb pantothenate synthetase (PanC) inhibitors, coupled enzyme, confirmatory (AID 375).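 Note: 0% = full reaction with vehicle and 100% = no enzyme background.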 The note with it: coupled enzyme assay; at 10 µM, hits give high values.
Broadly, the inhibition is the drop in the measured response relative to a control, in per cent. In the case of `CC(C)Oc1ccc2c(=O)c(-c3ccccc3)coc2c1`, the inhibition was 4%.

For the compound `Cc1oc(-c2ccccc2F)nc1CS(=O)(=O)CC(=O)NCc1ccco1`, the inhibition was 0%.

Turning to `CCC(C)(C(=O)NC1CCCCC1)N(CC1CCCO1)C(=O)c1ccccn1` (stereo not given), the inhibition is 0%.

Regarding `CC1CCN(c2c(NCc3ccc(C(=O)N4c5ccccc5CC4C)cc3)c(=O)c2=O)CC1` (stereo not given), the inhibition was 0%.

For `O=C(CN(Cc1ccco1)C(=O)CNS(=O)(=O)c1ccc(Cl)cc1)NCc1ccc(F)cc1`, the inhibition was 3%.

Regarding `Cc1cc(N2CCC3(CC2)OCCO3)n2nc(C)c(-c3ccc(Cl)cc3)c2n1`, the inhibition was 8%.

As to `O=C(Nc1ccccc1)c1ccc(NCC2CCCO2)c(S(=O)(=O)N2CCOCC2)c1` (stereo not given), the inhibition was 0%.

As for `Cc1ccc(N(CC(=O)NCC2CCCO2)S(C)(=O)=O)cc1Cl` (stereo not given), the inhibition was 0%.

Take `O=C(Cc1c(O)c2ccccc2[nH]c1=O)NCc1ccc(F)cc1`: the inhibition is 0%.

Regarding `C[C@H](NC(=O)OC(C)(C)C)C(=O)NCC1CCC(C(=O)O)CC1` (stereo not given in full), the inhibition is 0%.

With `CCOc1cc(C2/C(=C(/O)c3ccc(OC(C)C)cc3)C(=O)C(=O)N2CCCOC)ccc1O` (stereo not given), the inhibition was 0%.

Turning to `COc1ccc(C(=O)NCCc2nnc(SCc3nc4ccccc4c(=O)[nH]3)n2C)cc1`, the inhibition was 0%.

In the case of `O=C(CCN1C(=O)c2ccccc2C1=O)N1CCN(C(=O)c2ccccc2)CC1`, the inhibition is 0%.

With `CCOC(=O)N1CCC(NC(=O)C2CCC(Cn3c(=O)[nH]c4ccccc4c3=O)CC2)CC1` (stereo not given), the inhibition was 9%.

On to `CN(C)c1cccc(NC(=O)CCc2ccccc2)c1`, for which the inhibition was 0%.

Take `CC(=O)C1=C(O)C(=O)N(C2CCCCC2)C1c1ccccc1` (stereo not given): the inhibition was 0%.

`COc1ccc(Cn2nnnc2C(c2ccccc2OC)N2CCC(C(N)=O)CC2)cc1` (stereo not given): the inhibition was 0%.

For `CCOc1ncccc1C(=O)Nc1ccc(Cl)cc1`, the inhibition is 2%.

In the case of `CC(=O)c1n[nH]nc1NC(=O)c1ccccc1`, the inhibition is 0%.

Regarding `CCC(=O)Nc1c2c(nn1-c1ccccc1C)CSC2`, the inhibition was 6%.

Regarding `CCn1c(SCC(=O)N2CCOCC2)nc2c(c1=O)SC(C)C2` (stereo not given), the inhibition is 0%.

Consider `Cc1ccc(S(=O)(=O)N(C)CC(=O)NC2CCCC2)cc1`, for which the inhibition was 0%.

As for `O=S(=O)(NCc1cn2ccsc2n1)c1ccc2c(c1)OCCO2`, the inhibition is 0%.

`COc1ccc(N2CCN(Cc3cc(=O)oc4cc(C)c(Cl)c(C)c34)CC2)cc1`: the inhibition was 6%.

With `O=C1c2ccccc2C(Nc2ccc3c(c2)OCO3)N1Cc1ccc2c(c1)OCO2` (stereo not given), the inhibition is 0%.

As for `Cc1ccc(OC(=O)CCC(=O)OCCCC(F)(F)C(F)(F)F)cc1`, the inhibition is 3%.

On to `COC(=O)Nc1sccc1C(=O)Nc1sccc1C(=O)OC`, for which the inhibition was 0%.

On to `CCOc1ccc(NC(=O)CC2NCCNC2=O)cc1` (stereo not given), for which the inhibition is 9%.

As for `Nc1nc(SCc2nc3scc(-c4cccs4)c3c(=O)[nH]2)n[nH]1`, the inhibition is 6%.

`CCCN(CCC)c1nc2ccccc2n2c(C)nnc12`: the inhibition was 4%.

As to `Cc1nc(N2CCOCC2)[nH]c(=O)c1CCC(C)C`, the inhibition is 8%.

As for `O=S(=O)(c1ccc2c(c1)nc1n2CCC1)N1CCOCC1`, the inhibition was 0%.

Consider `CCN(CCCNC(=O)CC1Oc2ccc(C)cc2NC1=O)Cc1ccccc1` (stereo not given), for which the inhibition is 0%.

For the compound `O=C(CCNNC(=O)c1ccncc1)NCc1ccccc1`, the inhibition was 0%.

Consider `O=C(Cn1nnc(-c2ccc(CN3CCOCC3)cc2)n1)NC1CCCCC1`, for which the inhibition is 12%.

Take `O=C(NCCCN1CCCC1=O)c1ccc2c(c1)NC(=O)C(N1CCOCC1)S2` (stereo not given): the inhibition is 2%.

Consider `Cn1c(=O)[nH]c(=O)c2[nH]c(CN3CCN(C(=O)c4ccco4)CC3)nc21`, for which the inhibition is 0%.

`Cn1c(CCCNC(=O)c2ccccc2)nc2ccccc21`: the inhibition is 2%.

Regarding `Nc1ncnc(Nc2ccccc2C(F)(F)F)n1`, the inhibition was 0%.

Take `COc1cccc(Nc2cc(C)nc3ccccc23)c1`: the inhibition is 1%.

(Values after PubChem BioAssay.)
